# High-throughput results as filed in PubChem BioAssay.
# In the library only some 7.5% were active in any assay of this set; here they are far more common.
# SMN2 splice enh: SMN2 splice variant enhancement; HEK293 SMN2-luciferase splicing reporter, luminescence, 30-36 h; AID 1458; Potency, µM (top dose mostly 46.1 µM), without a hit: at the highest dose activity change, positive = activation, most hits filed as activators; 2.8% of 210,000 active; further: % of control where 0% means no effect; nearly all actives have a fitted effect of over 55% in size
#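 HEK293 cells carry an SMN2 minigene-luciferase reporter in which exon 7 inclusion puts luciferase in frame. Cells were seeded at 2000 cells/well, attached for 10-12 hours, then exposed to compounds for 30-36 hours at 37C before ONE-Glo luminescence.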
# NPC1 prom act: activators of NPC1 promoter; 2.4% of 320,000 active; Potency, µM (highest dose often 9.22 µM), for the others: at the highest dose activation, actives largely listed as activators; Huh7 NPC1 promoter luciferase reporter, 24 h; AID 485313; further: % of control where 0% means no effect; nearly all actives have a fitted effect of over 60% in size
#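 Stably transfected Huh7 (NPC1 promoter→luciferase), 1500 cells/well in Opti-MEM + 10% FBS, 2 h settle, then compound 24 h at 37 °C. Luminescence after 10 min with Amplite reagent.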
# Rab9 promoter act: activates the Rab9 promoter; Huh7 Rab9 promoter-luciferase reporter, luminescence, 24 h; 2.8% of 320,000 active; Potency, µM (top dose mostly 9.22 µM), for the others: top-dose activation, negative = inhibition, usual class: activators; further: % of control where 0% means no effect; nearly all actives have a fitted effect of over 60% in size
#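 Luminescence read-out: Huh7 cells stably expressing Rab9-luciferase, treated 24 h with compound at 37 °C, then lysed with luciferase reagent for 10 min at ambient before reading.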
# Luc counter: counter-screen: inhibitors of Kinase-Glo firefly luciferase; Kinase-Glo luciferase, ATP luminescence, 8 min; Potency, µM (doses to about 38.3 µM), without a hit: at the highest dose activity change, negative = inhibition, hits mostly inhibitors; 0.28% of 200,000 active; Q27757; further: on the % scale 0 is the no-effect control and ±100 the full control effect; nearly all actives have a fitted effect of over 60% in size
#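 Inhibition of Kinase-Glo luciferase light generation was assessed at 10 uM ATP in pH 7.2 imidazole buffer, with luminescence measured after eight minutes at ambient temperature.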
# FLuc counter: counter-screen for miR-21 project: firefly luciferase inhibitors or activators | P08659 | purified FLuc, Km substrates, luminescence inhibition | Potency, µM (top dose mostly 57.5 µM), for inactives: at the top dose activity change, negative = inhibition, hits mostly inhibitors | 6.9% of 360,000 active | AID 588342;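 further: plate controls were vehicle for no effect and reference inhibitor for full effect; nearly all actives have a fitted effect of over 55% in size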
# Target sequence (P08659 whole entry, looked up): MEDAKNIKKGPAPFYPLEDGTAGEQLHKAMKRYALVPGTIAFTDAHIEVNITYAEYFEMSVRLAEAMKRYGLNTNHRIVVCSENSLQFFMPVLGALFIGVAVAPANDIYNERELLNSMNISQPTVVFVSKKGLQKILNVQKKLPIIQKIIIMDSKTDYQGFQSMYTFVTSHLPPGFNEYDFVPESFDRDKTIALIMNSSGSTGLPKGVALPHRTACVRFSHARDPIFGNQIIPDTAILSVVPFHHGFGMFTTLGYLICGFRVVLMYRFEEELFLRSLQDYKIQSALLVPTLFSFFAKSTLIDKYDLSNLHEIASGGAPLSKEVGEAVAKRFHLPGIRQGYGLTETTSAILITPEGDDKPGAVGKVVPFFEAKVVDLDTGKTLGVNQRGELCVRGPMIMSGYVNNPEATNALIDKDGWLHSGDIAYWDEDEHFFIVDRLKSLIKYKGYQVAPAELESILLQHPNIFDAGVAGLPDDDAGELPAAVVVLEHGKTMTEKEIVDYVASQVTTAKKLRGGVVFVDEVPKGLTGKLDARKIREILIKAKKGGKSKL
#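 Biochemical qHTS of compounds, final roughly 60 µM downward over six points, against 10 nM purified firefly luciferase using Km concentrations of substrates (10 uM D-luciferin, 10 uM ATP) in Tris acetate pH 7.5 buffer; luminescence output.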
# ELG1 genotox: inducers of genotoxicity in HEK293T ELG1-luciferase cells; AID 504466; HEK293T ELG1-luciferase reporter, luminescence, 16 h; 1.3% of 330,000 active; Potency, µM (doses to about 46 µM), for inactives: at the highest dose activity change, positive = activation, actives largely listed as activators; further: % of control where 0% means no effect; nearly all actives have a fitted effect of over 60% in size
#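 Cells (2,000/well) expressing the ELG1-luciferase fusion are dosed by pin tool and kept 16 hr at 37 °C, 5% CO2. Signal comes from ONE-Glo luciferase reagent after 30 min at room temperature.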
# * hit, by the source's call; ? = inconclusive; . = no result given; [ ] = remark or other dose. The call rests on the fitted dose curve; in most records, active means well fitted curve in the direction sought with a large enough effect; inconclusive means small, poorly fitted or top-dose-only effect, or another doubt; inactive means no such curve, though single readings can be large; an effect the other way counts as inactive or inconclusive. Potency means the concentration at half of the fitted maximal effect.
SMILES,SMN2 splice enh,NPC1 prom act,Rab9 promoter act,Luc counter,FLuc counter,ELG1 genotox
O=C(CSc1nc2ccccc2c(=O)n1-c1ccccc1Cl)Nc1cccc(S(=O)(=O)N2CCOCC2)c1,25.9%,7.0%,0.6%,2.0%,3.7%,4.1%
O=C(Nc1ccc(Cl)cc1)Nc1ccon1,.,-21.5%,6.2%,.,?,2.7%
CCNC(=S)NNC(=O)c1cc(-c2cccc(OCC)c2)nc2ccccc12,16.2%,11.8%,17.1%,-5.1%,1.35µM*,?
Cn1c(=O)n(CCOc2ccccc2Cl)c2ccccc21,?,?,4.47µM*,-0.4%,23.9µM*,?
COc1ccc(-c2nsc(NC(=O)c3ccccc3Br)n2)cc1,12.8%,.,.,.,16.9µM*,.
Cc1cc(-c2cc(-c3ccccc3)on2)nc(NC2CCCC2)n1,.,7.8%,0.3%,.,?,2.8%
O=C1C2C3C=CC(C3)C2C(=O)N1/N=C/c1cc(Br)cc([N+](=O)[O-])c1O (configuration not stated),-15.7%,-4.1%,-4.9%,0.7%,19µM*,10.8%
CCOc1cccc(/C=C/c2ccc3cccc(O)c3n2)c1OC,.,3.16µM*,11.7%[1.84 µM],.,4.78µM*,20.6µM*
COc1ccc(/C=N/Nc2cc(C)nc(N3CCOCC3)n2)c(OC)c1,.,0.3%,0.2%,.,2.39µM*,6.2%
O=C(NC1CCCCC1)c1cc2cc(Br)ccc2o1,.,3.16µM*,?,.,4.78µM*,?
CCC1CCCCN1C(=O)c1nn(-c2ccc(C)cc2)c(=O)c2c1c1ccccc1n2C (configuration not stated),1.2%,.,.,.,-1.0%,.
O=C(c1cc(-c2cccs2)on1)N1CCCc2ccccc21,21.5%,13.8%,22.5%,-1.3%,16.9µM*,?
CCOc1ccc(-n2c(=O)c3c(C)c(C)sc3n(CC(=O)C(C)(C)C)c2=O)cc1,-29.6%,.,.,.,5.0%,.
Cc1cc(C(=O)CSc2cccc[n+]2[O-])c(C)n1-c1ccc(Br)cc1,-41.9%,26.4%,23.9%,-1.2%,15.1µM*,?
O=[N+]([O-])/C=C\c1ccc(N2CCCC2)c(F)c1,5.62µM*,15.8%,26.8%,-4.5%,?,-9.1%
CC(=O)Nc1ccc(NC(=S)NC(=O)/C=C/c2ccco2)cc1,.,0.5%,4.1%,.,-1.2%,-2.0%
CN(C1CCCCC1)S(=O)(=O)c1ccc(=S)[nH]c1,.,4.0%,5.0%,.,-14.0%,-4.7%
CCOc1ccc(NC(=O)CNC(=O)c2nn(-c3ccc(OC)cc3)c(=O)c3ccccc23)cc1,.,-1.7%,-3.3%,.,0.4%,-11.8%
COc1cccc(-c2cc(C(=O)NN3CCOCC3)c3ccccc3n2)c1,8.8%,0.4%,3.1%,1.4%,-13.3%,-3.0%
CCOC(=O)c1sc(NC(=O)Cc2ccc(C)cc2)nc1C,5.6%,-4.9%,-2.6%,0.6%,-16.1%,-4.7%
CC1(C)Cc2c(sc(/N=C/N3CCCCCC3)c2C#N)C(C)(C)N1,13.6%,2.1%,-3.6%,-0.3%,-4.4%,-0.5%
COc1cccc(NC(=O)c2ccc3c(O)c(S(=O)(=O)c4ccccc4)c(=O)[nH]c3c2)c1,.,2.0%,-0.1%,.,19µM*,0.3%[9.26 µM]
O=C(NCc1ccccc1)c1cc2ccccc2oc1=O,.,18.7%,-1.9%,.,15.1µM*,?
Cc1cccc(NC(=O)c2cc(C)nc3ccccc23)c1,.,-0.3%,-2.1%,.,-1.3%,3.0%
O=C(O)c1cccc(NC(=O)c2cccc(S(=O)(=O)N3CCc4ccccc43)c2)c1,.,14.3%,2.9%,.,21.3µM*,5.1%
SMILES,SMN2 splice enh,NPC1 prom act,Rab9 promoter act,Luc counter,FLuc counter,ELG1 genotox
CCc1nnc(NC(=O)CSc2ccc(-c3ccccc3OC)nn2)s1,-3.4%,-7.4%,-3.7%,-1.3%,?,8.2%
CC(=O)Oc1ccc2oc(/C=C/N(C)C)c([N+](=O)[O-])c2c1,0.4%,28.1%,19.7%,-0.5%,15.1µM*,?
CCCCC(=O)Nc1nnc(CCc2ccccc2)s1,.,1.8%,6.8%,.,0.4%,-1.7%
O=C(CCN1C(=O)c2ccccc2C1=O)NCCC1=CCCCC1,13.9%,?,2.51µM*,7.8%,21.3µM*,29.9%
CC(=O)Nc1cccc(-c2csc(Nc3cc(C)ccn3)n2)c1,?,2.51µM*,1.26µM*,-3.1%,2.69µM*,-13.6%
CC(=O)Nc1ccc(NC(=O)c2ccc3c(c2)CCN3S(C)(=O)=O)cc1,.,-1.6%,-10.6%,.,-1.4%,-1.7%
Cc1ccccc1OCc1nc(-c2ccc(NC(=O)c3cccs3)cc2)no1,?,?,?,-8.6%,12µM*,?
CCOC(=O)c1c(C)[nH]c(CCC(=O)Nc2ccccc2C(=O)OC)c1C,.,.,.,.,1.4%,.
Cc1cc(C(=O)COC(=O)c2ccc(N)c([N+](=O)[O-])c2)c(C)n1-c1ccc2c(c1)OCO2,-77.9%,-12.7%,-23.4%,-1.0%,-0.6%,?
COCCN(C(=O)c1ccco1)c1nnc(-c2ccc(F)cc2)s1,?,27.8%,?,-0.9%,?,10.2%
CCc1nc(SCC(=O)NCCc2ccccc2)c2c(=O)n(C)c(=O)n(C)c2n1,.,-1.1%,0.3%,.,-3.2%,-2.1%
COc1ccc(OC)c(CCNC(=O)CCCn2c(=O)c3cccn3c3ccccc32)c1,.,.,.,.,4.8%,.
O=C(CCCOc1ccccc1)N1CCN(S(=O)(=O)c2ccccc2)CC1,.,-1.6%,16.3%,.,.,-0.5%
Cc1cc(C)cc(N(C(=O)CNC(=O)c2ccco2)C(C(=O)NC2CCCCC2)c2ccncc2)c1 (configuration not stated),.,-4.5%,3.6%,.,0.9%,-4.5%
O=C(COC(=O)C1CCCCC1)Nc1ccc(N2CCCCC2)cc1,-5.9%,16.1%,14.0%,-0.2%,21.3µM*,6.0%
CCOC(=O)c1ccc(NC2SC(=O)N(Cc3cccc(C(=O)O)c3)C2=O)cc1 (configuration not stated),?,.,.,.,23.9µM*,.
Cc1cccc(Cc2c(C)nc3nc(SCC(=O)NC4CCCCC4)nn3c2C)c1,3.3%,.,.,.,-13.7%,.
O=C(Nc1ccc(Cl)cc1Cl)c1csc(-c2cccnc2)n1,.,2.82µM*,?,.,?,12.8%
CC(=O)Nc1ccc(-c2nc3c(C)cccc3[nH]2)cc1,3.55µM*,2.51µM*,1.58µM*,-17.2%,2.39µM*,2.91µM*
Cc1cc(C)cc(C(=O)Nc2cccc(NC(=O)c3ccco3)c2)c1,.,3.3%,-2.8%,.,?,-1.8%
CCOC(=O)CCc1c(C)nc2cc(-c3ccc(Cl)cc3)[nH]n2c1=O,27.6%,11.0%,19.0%,-0.9%,-6.4%,-0.9%
COc1ccccc1C(=O)ON=C1c2ccccc2-c2ccccc21,-13.0%,4.3%,-5.1%,2.8%,21.3µM*,-7.6%
CN(CC(=O)Nc1ccc(Cl)c(C(F)(F)F)c1)C(=O)CCNC(=O)c1ccco1,.,0.5%,-1.6%,.,7.6%,-1.6%
Cc1ccc2nc(NC(=O)c3ccccc3F)sc2c1,.,0.316µM*,?,.,0.477µM*,0.651µM*
